Experiment [1] concerns the target Peroxisome proliferator-activated receptor delta (Homo sapiens) (UniProt Q03181). Briefly: qHTS assay to identify small molecule agonists of the peroxisome proliferator-activated receptor delta (PPARd) signaling pathway (AID 743212; calls by dose curve). An outline of the steps: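 GeneBLAzer PPARd UAS-bla HEK293H cells (beta-lactamase reporter under UAS control), plated and rested 5 h at 37 C, then exposed to compounds in DMSO at 37 C; LiveBLAzer B/G FRET substrate added, 2 h room temperature, fluorescence read.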

Experiment [2] is described as follows: qHTS assay to identify small molecule antagonists of the peroxisome proliferator-activated receptor delta (PPARd) signaling pathway - cell viability counter screen (AID 743213). Note: nearly all actives have a fitted effect of over 50% in size. Note: potency is the fitted concentration of half-maximal effect. A digest of the protocol: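 HEK293H cells with the PPARd UAS-bla reporter, co-treated 17 h at 37 C with compounds and L165041 (300 nM final), were lysed with CellTiter-Glo. Luminescence indicated viable cell content.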

A short description of experiment [3]: qHTS assay to identify small molecule agonists of the farnesoid-X-receptor (FXR) signaling pathway - cell viability counter screen (AID 743218). Note: nearly all actives have a fitted effect of over 45% in size. An outline of the steps:
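FXR-UAS-bla HEK 293T cells, plated 5 h at 37 C, were exposed to compounds for 16 h at 37 C. CellTiter-Glo was then added to the same wells as the bla readout; luminescence read after 30 min at room temperature.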

Experiment [4] deals with Bile acid receptor (Homo sapiens) (UniProt Q96RI1). Briefly: qHTS assay to identify small molecule agonists of the farnesoid-X-receptor (FXR) signaling pathway (AID 743220; active = well fitted activation curve with a large enough effect in the signal ratio in the repeat runs, not every such curve was filed as active; the % refers to the signal ratio). A digest of the protocol:
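Beta-lactamase reporter under UAS control in GeneBLAzer FXR HEK 293T cells (5000/well) measured with LiveBLAzer FRET substrate after 2 h at room temperature. Compound exposure lasted 16 h at 37C.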

In experiment [5] the target is Vitamin D3 receptor (Homo sapiens) (UniProt P11473). Briefly: qHTS assay to identify small molecule agonists of the vitamin D receptor (VDR) signaling pathway (AID 743222; calls by dose curve). A digest of the protocol:
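VDR-bla cells were plated 4 h at 37C/5% CO2, then exposed to compounds in DMSO for 16 h. After LiveBLAzer B/G FRET substrate addition and 2 h at room temperature, beta-lactamase reporter fluorescence was read.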

Experiment [6] in a line: qHTS assay to identify small molecule agonists of the vitamin D receptor (VDR) signaling pathway - cell viability counter screen (AID 743224). Note: series mostly up to about 63 µM; nearly all actives have a fitted effect of over 50% in size. An outline of the steps:
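VDR-bla cells were preincubated 4 h at 37C/5% CO2, then exposed to compounds for 16 h. After the 2 h room-temperature bla FRET read, CellTiter-Glo was added to the same wells and luminescence read after 30 min.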

Experiment [7] deals with Peroxisome proliferator-activated receptor delta (Homo sapiens) (UniProt Q03181). Briefly: qHTS assay to identify small molecule antagonists of the peroxisome proliferator-activated receptor delta (PPARd) signaling pathway (AID 743215; active = well fitted inhibition curve with a large enough effect in the signal ratio in the repeat runs, not every such curve was filed as active; the % refers to the signal ratio;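 note: cells stimulated with agonist L165041 at 300 nM final during compound exposure; series mostly up to about 62 µM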). A digest of the protocol: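 PPARd UAS-bla HEK293H cells were pre-incubated 5 h at 37 C, then given test compounds in DMSO plus agonist L165041 (300 nM final). After 17 h at 37 C, beta-lactamase FRET substrate was added; fluorescence read after 2 h at room temperature.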
Peroxisome proliferator-activated receptor delta (Homo sapiens), sequence (Q03181 whole entry, looked up): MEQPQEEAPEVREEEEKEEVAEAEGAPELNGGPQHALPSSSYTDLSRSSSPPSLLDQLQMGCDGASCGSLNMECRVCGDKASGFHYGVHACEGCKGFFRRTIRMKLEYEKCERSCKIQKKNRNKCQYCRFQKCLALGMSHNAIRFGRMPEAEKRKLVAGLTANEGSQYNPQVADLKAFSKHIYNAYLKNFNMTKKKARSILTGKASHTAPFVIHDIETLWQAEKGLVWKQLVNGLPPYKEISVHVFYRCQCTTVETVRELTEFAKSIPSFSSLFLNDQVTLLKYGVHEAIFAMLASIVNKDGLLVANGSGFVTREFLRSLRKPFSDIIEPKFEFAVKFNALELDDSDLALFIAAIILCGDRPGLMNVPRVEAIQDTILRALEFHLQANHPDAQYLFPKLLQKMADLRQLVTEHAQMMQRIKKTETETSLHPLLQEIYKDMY

The nature of experiment [8]: qHTS assay to identify small molecule antagonists of the farnesoid-X-receptor (FXR) signaling pathway - cell viability counter screen (AID 743221; active = well fitted cell-killing curve with a large enough effect in the repeat runs, not every such curve was filed as active; note: nearly all actives have a fitted effect of over 50% in size). A digest of the protocol:
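In GeneBLAzer FXR-UAS-bla HEK 293T cells stimulated with 50 uM chenodeoxycholic acid (final), compounds acted for 16 h at 37 C. Viability was assessed afterwards by CellTiter-Glo luminescence.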

Experiment [9] deals with Vitamin D3 receptor (Homo sapiens) (UniProt P11473). The experiment can be described thus: qHTS assay to identify small molecule antagonists of the vitamin D receptor (VDR) signaling pathway (AID 743223; active = well fitted inhibition curve with a large enough effect in the signal ratio in the repeat runs, not every such curve was filed as active; the % refers to the signal ratio). An outline of the steps: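 Agonist 1alpha,25-dihydroxyvitamin D3 (3 nM in well) was added with each compound to VDR-bla cells preincubated 4 h. Cells stood 16 h at 37C, then FRET substrate 2 h at room temperature; fluorescence intensity recorded.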
Vitamin D3 receptor (Homo sapiens), sequence (P11473 whole entry, looked up): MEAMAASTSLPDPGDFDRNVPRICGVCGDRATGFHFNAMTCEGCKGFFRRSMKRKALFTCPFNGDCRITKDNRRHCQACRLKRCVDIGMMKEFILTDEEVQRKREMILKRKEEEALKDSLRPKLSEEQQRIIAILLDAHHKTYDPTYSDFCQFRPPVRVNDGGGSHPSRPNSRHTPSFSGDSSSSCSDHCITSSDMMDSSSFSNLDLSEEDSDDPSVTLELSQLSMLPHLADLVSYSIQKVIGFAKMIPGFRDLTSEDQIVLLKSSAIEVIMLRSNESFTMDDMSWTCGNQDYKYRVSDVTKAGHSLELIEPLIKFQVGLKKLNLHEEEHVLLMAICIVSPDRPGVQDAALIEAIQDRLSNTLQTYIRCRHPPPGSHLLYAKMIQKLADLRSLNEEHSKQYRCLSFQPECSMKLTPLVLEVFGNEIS

Each structure is given as a SMILES string. Inconclusive results are not listed. The source holds several records for some structures; these can differ, active in one and inactive in another. The source made the active and inactive calls. Unless noted, calls come from the whole dose curve; as a rule, active = well fitted curve in the direction sought with a large enough effect in the repeat runs; inconclusive = weak or mixed curves; inactive = no such curve, though single readings can be large; an effect the other way counts as inactive or inconclusive.

Bile acid receptor (Homo sapiens), sequence (Q96RI1 whole entry, looked up): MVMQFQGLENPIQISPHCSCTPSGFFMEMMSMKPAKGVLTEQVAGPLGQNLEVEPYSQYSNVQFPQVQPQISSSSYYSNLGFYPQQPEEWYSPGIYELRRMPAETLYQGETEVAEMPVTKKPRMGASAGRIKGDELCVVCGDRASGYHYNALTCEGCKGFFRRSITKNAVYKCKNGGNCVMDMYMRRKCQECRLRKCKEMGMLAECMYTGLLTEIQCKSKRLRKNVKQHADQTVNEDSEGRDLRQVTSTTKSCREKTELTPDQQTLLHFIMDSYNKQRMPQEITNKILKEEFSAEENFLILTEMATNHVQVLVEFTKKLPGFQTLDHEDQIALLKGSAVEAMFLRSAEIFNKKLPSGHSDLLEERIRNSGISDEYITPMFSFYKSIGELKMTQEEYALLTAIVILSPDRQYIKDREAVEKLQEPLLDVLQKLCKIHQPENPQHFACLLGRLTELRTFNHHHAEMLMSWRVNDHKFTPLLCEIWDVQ

In the case of `CC(=O)[C@@]1(O)CC[C@H]2[C@@H]3C[C@H](C)C4=CC(=O)C=C[C@]4(C)[C@@]3(F)[C@@H](O)C[C@@]21C`, the outcome in [1], in experiment [4] and in experiment [5] was inactive. The Potency entry in experiment [2], in [3] and in experiment [6] was “inactive” in each case.

On to `O=C(O)c1ccc(O)cc1`, for which the outcome in experiment [1], in experiment [7] and in experiment [4] was inactive. Also, the Potency entry in [2], in experiment [3], in [8] and in experiment [6] was “inactive” throughout.

As to `O=Cc1ccccc1C=O`, the compound was classed as inactive in experiment [1] and in experiment [7]. For the same compound, the Potency in experiment [2] was 24.5 µM (active) and inactive. Also, the Potency entry in [3], in [8] and in experiment [6] was “inactive” in each case.

On to `CCCCCC1C(=O)CCC1CC(=O)OC` (configuration not stated), for which the compound was called inactive in experiment [1], in experiment [7] and in [5]. The Potency result in experiment [2], in experiment [3], in [8] and in [6] was “inactive” throughout.

Consider `CC(C)[N+](C)(CCOC(=O)C1c2ccccc2Oc2ccccc21)C(C)C`, for which the compound was called inactive in experiment [1], in experiment [7], in experiment [4] and in experiment [5]. The Potency entry in experiment [2], in experiment [3] and in [6] was “inactive” each time.

In the case of `NCCOCCO`, the compound was called inactive in experiment [1], in experiment [7], in experiment [4], in experiment [5] and in experiment [9]. The Potency entry in experiment [2], in [3] and in experiment [6] was “inactive” each time.

On to `C[N+](C)(C)CCO`, for which the outcome in [1], in experiment [7] and in experiment [5] was inactive. Also, the Potency entry in experiment [2], in experiment [3] and in [6] was “inactive” each time.

Take `Cc1ccc(C(C)(C)C)cc1`: the outcome in experiment [1], in [7] and in experiment [5] was inactive. The Potency result in [2], in experiment [3], in experiment [8] and in experiment [6] was “inactive” throughout.

For the compound `Cc1ccc(N)c([N+](=O)[O-])c1`, the call in experiment [1], in [7] and in [5] was inactive. Also, the Potency entry in experiment [2], in experiment [3], in [8] and in experiment [6] was “inactive” each time.

Take `CCCCCCCC/C=C\CCCCCCCC(=O)O`: the result in experiment [1], in experiment [7] and in experiment [4] was inactive. The Potency entry in experiment [2], in experiment [3] and in [6] was “inactive” each time.

On to `CC(C)(Oc1ccc(Cl)cc1)C(=O)O`, for which the call in experiment [1], in experiment [7] and in [5] was inactive. Besides, the Potency result in [2], in experiment [3] and in experiment [6] was “inactive” each time.

Consider `CCCCCC=O`, for which the result in experiment [1], in experiment [4], in [5] and in [9] was inactive. The Potency entry in experiment [2], in [3], in experiment [8] and in experiment [6] was “inactive” throughout.

In the case of `CC(=O)[C@H]1CC[C@H]2[C@@H]3CC=C4C[C@@H](O)CC[C@]4(C)[C@H]3CC[C@]12C`, the compound was called inactive in [1], in [7], in experiment [4] and in experiment [5]. Moreover, the Potency entry in [2], in experiment [3], in experiment [8] and in experiment [6] was “inactive” in each case.

On to `c1ccc2ncccc2c1`, for which the outcome in [1] and in [7] was inactive. The Potency result in [2], in [3] and in experiment [6] was “inactive” throughout.

In the case of `O=S1(=O)CCCO1`, the compound was called inactive in experiment [1], in [5] and in [9]. For the same compound, the Potency entry in experiment [2], in [3], in [8] and in experiment [6] was “inactive” in each case.

On to `Brc1nc2ccccc2s1`, for which the Potency entry in experiment [2], in experiment [3], in experiment [8] and in [6] was “inactive” in each case. Moreover, the outcome in experiment [7], in [4] and in experiment [5] was inactive.

Consider `CCC(Cc1c(I)cc(I)c(N)c1I)C(=O)O` (configuration not stated), for which the Potency entry in [2], in experiment [3], in experiment [8] and in [6] was “inactive” in each case. Also, the outcome in experiment [7], in experiment [4] and in experiment [5] was inactive.

In the case of `Nc1cc([N+](=O)[O-])ccc1C(=O)O`, the Potency entry in [2], in experiment [3], in experiment [8] and in experiment [6] was “inactive” each time. For the same compound, the call in experiment [7], in experiment [5] and in experiment [9] was inactive.

`C1CN(SSN2CCOCC2)CCO1`: the Potency result in experiment [2], in experiment [3] and in [6] was “inactive” throughout. The compound was classed as inactive in experiment [7] and in [4].

`CC(C)=CCO`: the call in [1] and in experiment [5] was inactive. The Potency entry in experiment [2], in experiment [3], in experiment [8] and in [6] was “inactive” each time.

As for `CCCCCCC(C)O` (configuration not stated), the Potency result in experiment [2], in [3], in experiment [8] and in [6] was “inactive” each time. In addition, the compound was called inactive in experiment [7], in experiment [5] and in experiment [9].

On to `c1ccc2cc3ccccc3cc2c1`, for which the Potency entry in experiment [2], in experiment [3], in experiment [8] and in experiment [6] was “inactive” in each case. In addition, the compound was called inactive in experiment [7], in [4] and in experiment [5].

As to `CC(=O)OC(C)C`, the Potency result in [2], in [3], in experiment [8] and in experiment [6] was “inactive” throughout. Besides, the outcome in experiment [7], in experiment [4] and in experiment [5] was inactive.

Regarding `C=CN1CCCC1=O`, the Potency entry in [2], in experiment [3], in experiment [8] and in experiment [6] was “inactive” in each case. Also, the compound was called inactive in [7].

As to `Cc1ccc(S(=O)(=O)O)cc1C`, the Potency result in experiment [2], in experiment [3], in [8] and in [6] was “inactive” throughout. For the same compound, the result in experiment [7] and in experiment [5] was inactive.

Take `COc1ccc(-c2coc3cc(O)cc(O)c3c2=O)cc1`: the Potency result in experiment [2], in experiment [3], in experiment [8] and in experiment [6] was “inactive” in each case. Further, the compound was classed as inactive in experiment [7], in experiment [5] and in experiment [9].
